A word on the AC50: it is the midpoint of the concentration-response curve, whichever way the signal moves.

Among all 16,000 compounds or so, about 5,800 (36%) were called active. Inconclusive results (about 23%) are left out. The list shows a part of the results. Values without a mark were called inactive. Calls come from the whole dose curve; as a rule, active = well fitted curve in the direction sought with a large enough effect; inconclusive = small, poorly fitted or top-dose-only effect, or effect the other way; inactive = no such curve, though single readings can be large or run the other way.
% is set by controls: 0 for no effect and ±100 for the full control effect.

For this assay, the target named is Cytochrome P450 2C19 (Homo sapiens) (UniProt P33261). Briefly: Cytochrome panel assay with activity outcomes. The note with it: recombinant CYP, pro-luciferin dealkylation, luminescence, p450-cyp2c19; series mostly up to 57.1 µM; activity, negative = inhibition: at the top concentration. The procedure: The P450 gene superfamily is involved in the metabolism and clearance of xenobiotics. This assay used various human CYP P450 isozymes to measure the dealkylation of various pro-luciferin substrates to luciferin. The luciferin is then measured by luminescence after the addition of a luciferase detection reagent. Pro-luciferin substrate concentration in the assay was equal to its KM for its CYP P450 isozyme. Inhibitors and some substrates limit the production of luciferin, and decrease measured luminescence.
Sequence of Cytochrome P450 2C19 (Homo sapiens) (P33261 whole entry, looked up): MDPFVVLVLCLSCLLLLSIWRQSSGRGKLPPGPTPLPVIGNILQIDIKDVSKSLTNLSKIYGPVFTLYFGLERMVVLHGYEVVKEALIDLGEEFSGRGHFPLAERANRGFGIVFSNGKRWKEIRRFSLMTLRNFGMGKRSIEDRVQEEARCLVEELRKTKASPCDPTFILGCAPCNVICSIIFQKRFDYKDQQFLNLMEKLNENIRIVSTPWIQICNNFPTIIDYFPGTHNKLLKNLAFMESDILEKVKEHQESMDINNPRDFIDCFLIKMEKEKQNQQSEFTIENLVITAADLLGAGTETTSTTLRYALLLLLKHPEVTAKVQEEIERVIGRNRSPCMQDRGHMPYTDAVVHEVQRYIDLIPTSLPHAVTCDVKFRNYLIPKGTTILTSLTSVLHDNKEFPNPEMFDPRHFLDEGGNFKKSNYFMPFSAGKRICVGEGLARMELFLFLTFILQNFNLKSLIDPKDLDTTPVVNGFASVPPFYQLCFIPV
NCGC Assay Protocol Summary:
1, Reagent, 2 uL, Isozyme and Pro-Luciferin
2, Library compounds, 23 nl, 40 uM to 0.24 nM dilution series
3, Controls, 23 nl, Isozyme specific inhibitor
4, Reagent, 2 uL, NADPH regeneration solution
5, Incubation time, 60 min, Isozyme specific temperature
6, Reagent, 4ul, Detection reagent
7, Incubation time, 20 min, Isozyme specific temperature
8, Detection, 1 sec, ViewLux luminescent read
The luciferase-based P450-GloTM Screening Systems were obtained from Promega (Madison, WI) for CYP 1A2 (V9770), CYP 2C9 (V9790), CYP2 C19 (V9880), CYP 2D6 (V9890), and CYP 3A4 Luciferin-PPXE (V9910) and were adapted for 1,536-well microplates and an automated protocol. The control compounds furafylline for 1A2 (F124), sulfaphenazole for CYP 2C9 (S0758), ketoconazole for CYP 2C19 (K1003), quinidine for 2D6 (Q3625), and ketoconazole for 3A4 (K1003) were purchased from Sigma Aldrich (St. Louis, MO). Recombinant P450 enzymes were obtained from baculovirus constructs expressed in insect cells (BD/Gentest).
Medium-binding white solid Kalypsys plates used. Mixtures kept on ice. 1A2: 10 nM 1A2, 100 uM Luc-ME, 100 mM KPO4; 2C9: 10 nM 2C9, 100 uM Luc-H, 25 mM KPO4; 2C19: 5 nM 2C19, 10 uM Luc-H EGE, 50 mM KPO4; 2D6: 5 nM 2D6, 30 uM Luc-ME EGE, 100 mM KPO4; 3A4: 10 nM, 25 uM Luc-PPXE. All amounts are reflected in their final concentration, working concentration is 2x.
NADPH regeneration solution: 1.3 mM NADP+, 3.3 mM glucose-6-phosphate, 3.3 mM MgCl2, 0.4 U/mL glucose-6-phosphate dehydrogenase for all isozymes, 200 mM KPO4 for 3A4. Mixture prepared at RT but kept on ice during automated run.
RT incubation in auxilliary plate hotel for 1A2, 2D6, and 3A4; 37C for 2C9 and 2C19.
Keywords: P450, CYP1A2, CYP2C19, CYP2C9, CYP2D6, CYP3A4, Luciferase, MLSMR, MLSCN, NIH Roadmap, qHTS, NCGC
Turning to `COC(=O)N1CCC2(CC1)CN(c1ccccn1)C2`, the “activity, negative = inhibition” value was -43.9%.

For the molecule `O=C(N/C(=C/c1ccc(Br)cc1)c1nc2ccccc2[nH]1)c1ccco1`, the AC50 was 3.16 µM (active).

As for `O=C(N/N=C(\c1ccccc1)c1cccnc1)C(O)(c1ccccc1)c1ccccc1`, the “activity, negative = inhibition” value was -19.4%.

Turning to `CO[C@@H]1/C=C\CC(=O)N[C@@H](C)C(=O)OC[C@H](NS(=O)(=O)c2ccc(C)cc2)[C@H](C)/C=C\CC(=O)OC[C@H]1C`, the activity, negative = inhibition is -0.432% [at 11.4 µM].

On to `Cc1ccc(C(=O)N/C(=C\c2ccc(Br)cc2)c2nc(=S)[nH][nH]2)cc1`, for which the AC50 was 11.2 µM (active).

With `COc1ccc(CSC2=C(C#N)C(=O)NC3(CCCCC3)S2)cc1`, the activity, negative = inhibition was -6.47% [at 11.4 µM].

For the molecule `COc1ccc(NCc2nnc(SCc3ccccc3)n2-c2ccc(OC)cc2)cc1`, the AC50 was 3.98 µM (active).

Turning to `Cc1cccc2c1Oc1ccccc1[C@@H]2NC(=O)c1ccc([N+](=O)[O-])cc1`, the activity, negative = inhibition was -12.7% [at 11.4 µM].

For `CSC1=C(C#N)C(c2ccccc2Cl)C2=C(N1)c1ccccc1C2=O` (stereo not given), the half-maximal activity concentration (AC50) was 0.355 µM (active).

With `O=C(c1cnccn1)N1CCC[C@@]2(CCN(Cc3ccncc3)C2)C1`, the AC50 is 10 µM (active).

`COc1cc(C(=O)NCCC(C)C)c([N+](=O)[O-])cc1OC`: the AC50 entry is “inactive”.

As for `COc1cccc2c1OC1(C)CC2/C(=C(\C)O)C(=O)N1` (stereo not given), the “activity, negative = inhibition” value was -10.3%.

On to `Cc1nnc(NC(=O)c2cccc(NC(=O)C(C)C)c2)s1`, for which the “activity, negative = inhibition” value was -13.6%.

Consider `O=C(Cc1cccs1)N/N=C/C(Br)=C/c1ccccc1`, for which the half-maximal activity concentration (AC50) was 7.08 µM (active).

Turning to `NS(=O)(=O)c1ccc(N=Nc2c(O)c(C(=O)O)cc3ccccc23)cc1`, the activity, negative = inhibition is 9.68% [at 11.4 µM].

As for `c1csc(CNc2ncncc2-c2ccc3c(c2)OCO3)c1`, the AC50 was 0.794 µM (active).

Take `O=S(=O)(c1ccccc1)N1CCC2(CCN(c3ncccn3)CC2)CC1`: the “activity, negative = inhibition” value was 32.2%.

Consider `O=C(O)c1ccccc1C1c2ccccc2Oc2ccccc21`, for which the activity, negative = inhibition was 9.43% [at 11.4 µM].

For the molecule `Cc1cnc(NC(=O)CSc2ccc(Cl)cc2)s1`, the AC50 is 2 µM (active).

In the case of `CC(C)CO/N=C1/C[C@@H](O)[C@@H](O)[C@@H]2[C@@H]3C(=O)N(C[C@@H]4CCCO4)C(=O)[C@H]3CC[C@@H]12`, the activity, negative = inhibition is -18.3% [at 11.4 µM].

Turning to `O=C(O)c1ccccc1C(=O)Nc1ccc(S(=O)(=O)Nc2nccs2)cc1`, the activity, negative = inhibition was 32.7% [at 25.6 µM].

On to `O=C(Cn1cc(C(=O)c2ccco2)c2ccccc21)NCc1ccco1`, for which the AC50 is 2.24 µM (active).

As for `COc1ccc(/C=N/OCc2nc3c4c(ncn3n2)Oc2ccc3ccccc3c2C4c2ccccc2)cc1` (stereo not given), the AC50 is 0.0794 µM (active).

As for `COc1ccc([N+](=O)[O-])cc1NC(=S)NC(NC(=O)Cc1ccc(OC)c(OC)c1)C(Cl)(Cl)Cl` (stereo not given), the concentration at half-maximal activity (AC50) was 0.708 µM (active).

Regarding `COc1ccc(-c2nc3cnc(N4CCOCC4)nc3n(CCc3ccccc3)c2=O)cc1`, the “activity, negative = inhibition” value was -39.4%.

As for `Cc1cccc(CNc2cc(-c3ccccc3Cl)ncn2)c1`, the half-maximal activity concentration (AC50) is 10 µM (active).

With `CCCc1ccc(C2C3=C(CC(C)(C)CC3=O)NC3=C2C(=O)c2ccccc23)cc1` (stereo not given), the concentration at half-maximal activity (AC50) is 4.47 µM (active).

Take `CN(C)CCCn1cnc2cc(Cl)c(Cl)cc21`: the activity, negative = inhibition is 51.6% [at 11.4 µM].

As for `CCn1c(SCC(=O)Nc2ccc3c(c2)OCCO3)nc2c(c1=O)SC(C)C2` (stereo not given), the concentration at half-maximal activity (AC50) was 8.91 µM (active).

Regarding `Cc1cc(NC(=O)c2cc(C(C)C)on2)no1`, the AC50 is 14.1 µM (active).

Consider `CCN(CC)S(=O)(=O)c1cc(C(=O)OC)ccc1Cl`, for which the AC50 is 11.2 µM (active).

For the molecule `c1cncc(CNCc2cccnc2)c1`, the “activity, negative = inhibition” value was 5.45% [at 11.4 µM].

With `C=CCN1C(=O)CN=C1Nc1ccccc1`, the “activity, negative = inhibition” value was -10.4%.

As for `COc1ccc(OC)c2c(=S)c3ccccc3[nH]c12`, the “activity, negative = inhibition” value was -15%.

`Cc1ccc(S(=O)(=O)NNc2ccccc2)cc1`: the half-maximal activity concentration (AC50) is 2.82 µM (active).

As for `c1ccc(CCNc2ccccn2)nc1`, the “activity, negative = inhibition” value is 10.5% [at 11.4 µM].

Take `CN1CCc2ccccc2[C@@H]1Cc1ccccc1NC(=O)c1sc2ccccc2c1Cl`: the concentration at half-maximal activity (AC50) was 2.51 µM (active).

Turning to `Cc1nc2ccc(S(=O)(=O)NC(CC(C)C)C(=O)O)cc2s1` (stereo not given), the “activity, negative = inhibition” value was -7.8%.

Take `COc1ccccc1NC(=O)CN1CCC(C(=O)c2ccc(F)cc2)CC1`: the concentration at half-maximal activity (AC50) was 5.01 µM (active).

Regarding `COc1ccccc1NC(=S)NC(=O)c1ccc(-c2ccc(Cl)cc2)o1`, the concentration at half-maximal activity (AC50) was 8.91 µM (active).

Turning to `COC(=O)c1ccccc1NC(=O)c1ccc(Cn2cc(Cl)cn2)o1`, the half-maximal activity concentration (AC50) is 1.12 µM (active).

Regarding `CCOC(=O)c1c(C)nc2sc3c(=O)n(-c4ccc(C)cc4)cnc3c2c1-c1ccc(OC)cc1`, the AC50 was 1.26 µM (active).

For `O=C(NC(=S)Nc1ccc(C(=O)N2CCOCC2)cc1)c1ccc([N+](=O)[O-])cc1`, the “activity, negative = inhibition” value was 3.86%.

Regarding `CCC/C=C(\CCC)C(NP(=O)(c1ccccc1)c1ccccc1)c1ccc(-c2ccccc2)cc1` (stereo not given), the concentration at half-maximal activity (AC50) is 7.94 µM (active).

On to `COC(=O)c1[nH]c2cc(OC)ccc2c1NC(=O)c1nonc1C`, for which the “activity, negative = inhibition” value was -15%.

With `CCC(C)NC(=O)Cn1cnc2sc(C)cc2c1=O` (stereo not given), the “activity, negative = inhibition” value was -22.3%.

As to `CCc1cc2c(nc1CC)CCN(CC/C(C)=N/OCC[C@@H]1C=C[C@H](OC(C)=O)[C@H](COC(C)=O)O1)C2`, the activity, negative = inhibition is 7.29% [at 11.4 µM].

For the molecule `O=S(=O)(Nc1ccc2c(c1)OCCO2)c1cccc2cccnc12`, the concentration at half-maximal activity (AC50) is 3.55 µM (active).

Turning to `Cc1[nH]n(-c2ccccc2)c(=O)c1CCOC(=O)c1ccc(C(F)(F)F)cc1`, the concentration at half-maximal activity (AC50) is 3.98 µM (active).

Consider `Cc1cccc(C)c1OCC(O)CNC(C)(C)C` (stereo not given), for which the “activity, negative = inhibition” value is -19.1%.

The values are drawn from PubChem BioAssay AID1851 (National Center for Advancing Translational Sciences (NCATS), 2009).
